Screening results as filed in PubChem BioAssay.
Only some compounds are listed: those with a hit (about 12% of all), similar ones and a draw of the others.
Cav32 inh = human Cav3.2 channel inhibition, primary screen; Cav3.2-expressing cells, Fluo-4 calcium fluorescence FDSS; stronger effect = lower value; AID 449739; 4% of 100,000 active; B-score at 10 µM; O95180;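 active means single-dose well whose peak fluorescence ratio is a statistical outlier from its plate by either plate-standardised score or position-corrected B-score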
DAT uptake mod = human DAT dopamine uptake with cocaine, either direction; Q01959; LLC-PK1 hDAT cells, [14C]-dopamine uptake with cocaine IC80; actives deviate in either direction; B-score at 10 µM; 1.3% of 110,000 active; AID 449768;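 active means Z score or B-score, a plate-position-corrected score, falls beyond the plate's 99.7% confidence bounds, in either direction; inactive means both scores lie inside the 99.7% bounds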
Target sequence (Q01959 whole entry, looked up): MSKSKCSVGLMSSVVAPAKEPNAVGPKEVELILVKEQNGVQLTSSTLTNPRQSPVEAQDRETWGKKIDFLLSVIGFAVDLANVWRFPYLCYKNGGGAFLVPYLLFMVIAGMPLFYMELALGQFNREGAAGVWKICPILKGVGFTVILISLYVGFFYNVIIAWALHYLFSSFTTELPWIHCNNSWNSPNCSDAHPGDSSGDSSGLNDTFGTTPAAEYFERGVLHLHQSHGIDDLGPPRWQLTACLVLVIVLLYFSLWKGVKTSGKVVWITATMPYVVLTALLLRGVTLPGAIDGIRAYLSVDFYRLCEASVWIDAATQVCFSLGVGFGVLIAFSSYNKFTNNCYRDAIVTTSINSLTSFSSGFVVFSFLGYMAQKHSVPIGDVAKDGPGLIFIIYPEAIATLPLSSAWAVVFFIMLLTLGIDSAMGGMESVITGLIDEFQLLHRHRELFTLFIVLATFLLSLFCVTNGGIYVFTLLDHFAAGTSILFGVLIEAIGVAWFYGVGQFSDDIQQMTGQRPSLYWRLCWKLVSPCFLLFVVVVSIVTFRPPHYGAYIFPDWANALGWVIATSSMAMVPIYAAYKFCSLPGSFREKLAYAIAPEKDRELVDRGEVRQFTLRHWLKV
PLAP activator = activators of human placental alkaline phosphatase. AID 696. P05187. 1.2% of 96,000 active. purified PLAP enzyme, luminescent substrate read-out; stronger effect = higher value. activation fold at 20 µM; in the data active means activation fold above about 2
PostGolgi yeast = growth inhibition of a yeast mutant, post-Golgi transport screen. 0.9% of 98,000 active. AID 739. inhibition, % at 10 µM. post-Golgi transport phenotypic cell assay;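 further: yeast cells grown in 1536-well plates; yeast grown about 18 h at 30C before absorbance read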
D1 allo mod = allosterically modulates the human D1 dopamine receptor. P21728. HEK293 D1, CRE-luciferase, dopamine EC30 potentiation; actives deviate in either direction. B-score at 10 µM. 5.9% of 58,000 active. AID 641;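 active means luminescence count or its row- and column-corrected plate score outside the 99.7% band of the plate's sample wells, on either side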
PostGolgi ctrl = growth of the yeast control strain, post-Golgi counter-screen; efflux-deficient yeast background strain, growth absorbance A615, 16 h; 5% of 98,000 active; inhibition, % at 10 µM
D1 mod confirm = D1 receptor (human) allosteric modulation, confirmed | shares compounds with D1 allo mod | HEK293 D1 CRE-luciferase, dopamine EC30 potentiation; stronger effect = higher value | luminescence at 10 µM | 88% of 2,200 active;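 active means luminescence in either of two replicates above the same-plate mean plus 3 SD of the low-dose dopamine control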
D1 no dopamine = D1 (human) signaling in absence of dopamine. 0.8% of 1,900 active. shares compounds with D1 allo mod. luminescence at 10 µM. HEK293 D1 CRE-luciferase, luminescence, no dopamine; stronger effect = higher value; in the data active means luminescence above about 3900
Isoprot counter = alters isoproterenol CRE-luciferase response in HEK293 cells; HEK293 D1 CRE-luciferase, isoproterenol EC30 counter-screen; calls only at 10 µM; shares compounds with D1 allo mod; 63% of 2,200 active;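 active means luminescence in either replicate above plate mean of wells with a partly effective reference agonist dose plus 3 SD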;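 further: isoproterenol raises cAMP through native beta-adrenoceptor Gs so signal bypasses D1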
Large screens that a line does not name were inactive (follow-up assays come after a bar, where shown). Unless noted, no stated cut-off is given here; in the data, active means inhibition above about 30%; inactive means the rest.

COC(=O)C1=C(C)Nc2ccc(C)cc2S1	D1 allo mod 8.74 | D1 mod confirm 11576 | D1 no dopamine inactive | Isoprot counter active
CC(C)(C)Sc1nc(O)cc(=O)[nH]1	D1 allo mod 2.1 | D1 mod confirm inactive | D1 no dopamine inactive | Isoprot counter inactive
CCOC(=O)c1sc(NC(=O)CSc2nnc(C)s2)c(C(=O)OCC)c1C	D1 allo mod 6.1 | D1 mod confirm 25484 | D1 no dopamine inactive | Isoprot counter active
CSc1nncc(-c2ccc(F)cc2)n1	D1 allo mod 8.2 (no result: Cav32 inh) | D1 mod confirm 8776 | Isoprot counter active
COC(=O)c1ccc(NC(=O)C2CCCN(S(=O)(=O)c3cnc[nH]3)C2)cc1 (stereo not drawn)	none
O=c1[nH]nc(Sc2ncnc3sccc23)n1CCc1ccccc1	none (no result: Cav32 inh, DAT uptake mod)
CCOC(=O)c1cnc(-n2nc(C)cc2C)nc1Nc1ccc(N(C)C)cc1	D1 allo mod 12 (no result: PLAP activator) | D1 mod confirm 12468 | D1 no dopamine inactive | Isoprot counter active
CC(C)COc1cc(=O)[nH]c(SCC(C)C)n1	D1 allo mod 18 | D1 mod confirm 26448 | D1 no dopamine inactive | Isoprot counter active
CCOC(=O)c1cnc2nc(NCc3ccc(OCc4ccccc4)cc3)[nH]n2c1=O	none (no result: D1 allo mod)
CSc1nsc(SCC(=O)N2CCN(c3ccccc3)CC2)n1	none
COc1ccc(CC(=O)Nc2cc(C)c3c(=O)oc4ccccc4c3n2)cc1	none (no result: PostGolgi yeast, PostGolgi ctrl)
Cc1ccc(-n2ncc3c(N4CCCC(C)C4)ncnc32)c(C)c1 (stereo not drawn)	none (no result: PLAP activator, PostGolgi yeast, PostGolgi ctrl)
COc1ccc(Br)cc1CNC(=O)CCN1C(=O)COc2ccccc21	D1 allo mod 3.63 | D1 mod confirm 6192 | Isoprot counter inactive
COc1ccc(-c2c(C)n([O-])c3c([n+]2=O)CCC3)cc1OC	D1 allo mod 2.3 | D1 mod confirm inactive | D1 no dopamine inactive | Isoprot counter inactive
CCc1nc2ccccc2n1Cc1ccc(OC)c(OC)c1	D1 allo mod 6.2 (no result: PLAP activator) | D1 mod confirm 18880 | D1 no dopamine inactive | Isoprot counter active
CCc1n[nH]c2c1/C(=N\O)CC(c1ccccc1)C2 (stereo not drawn)	D1 allo mod 4.26 | D1 mod confirm 7364 | D1 no dopamine inactive | Isoprot counter inactive
CCOC(=O)C(C)Sc1nc2c(c(=O)[nH]c(=O)n2C)n1C/C=C(/C)Cl (stereo not drawn)	D1 allo mod 9.27 | D1 mod confirm 12104 | D1 no dopamine inactive | Isoprot counter active
Cc1nn(-c2ccccn2)c(C)c1Oc1ccccc1O	PostGolgi yeast 34, D1 allo mod 3.8 | D1 mod confirm inactive | D1 no dopamine inactive | Isoprot counter inactive
COC(=O)C1=C(C)NC(=O)NC1C1CC=CCC1 (stereo not drawn)	D1 allo mod 3.3 | D1 mod confirm inactive | D1 no dopamine inactive | Isoprot counter inactive
N#Cc1c(N)nc(SCC(=O)OCc2ccccc2)c(C#N)c1-c1ccco1	none
C=CCNc1sc(C(=O)C(C)(C)C)c(N)c1C#N	D1 allo mod 9.3 | D1 mod confirm 21312 | D1 no dopamine inactive | Isoprot counter inactive
CC(=O)Nc1nc2ccccc2n1CCOc1ccccc1	none
Nc1nc(CN2CCN(Cc3ccccc3)CC2)nc(Nc2ccccc2)n1	none (no result: D1 allo mod)
COc1ccc(C2CC(=O)c3cnc(NC(=O)c4ccccc4)nc3C2)cc1OC (stereo not drawn)	D1 allo mod 4.57 | D1 mod confirm 9012 | D1 no dopamine inactive | Isoprot counter active
COc1ccccc1CNC(=O)CN(c1ccc(C)cc1)S(=O)(=O)c1c(C)n[nH]c1C	none
CCOc1ccc2nc(NC(=O)C3CCCN(S(=O)(=O)c4c(C)noc4C)C3)sc2c1 (stereo not drawn)	none (no result: PLAP activator, PostGolgi yeast, PostGolgi ctrl)
O=C(COc1ccccc1)Nc1ccccc1N1CCN(c2ccccc2)CC1	none
CN1C(=O)NC(NC(=O)c2cccs2)(C(F)(F)F)C1=O (stereo not drawn)	none
COc1cc2c(cc1OC)CN(C(=O)CSc1n[nH]c(N)n1)CC2	D1 allo mod 13 | D1 mod confirm 16292 | D1 no dopamine inactive | Isoprot counter active
CCCc1cc(C(=O)Nc2sc(C(C)=O)c(C)c2C(=O)OCC)no1	D1 allo mod 6.5 | D1 mod confirm 7336 | D1 no dopamine inactive | Isoprot counter inactive
CCCCC(c1nnnn1C1CCCC1)N1CCN(C2CCCC2)CC1 (stereo not drawn)	none
CCSc1nc2c(c(=O)[nH]c(=O)n2C)n1C/C=C(/C)Cl	D1 allo mod 14 | D1 mod confirm 19268 | D1 no dopamine inactive | Isoprot counter active
C/C=C/Cn1c(SCc2ccccc2)nc2c1c(=O)[nH]c(=O)n2C	D1 allo mod 15.1 | D1 mod confirm 16256 | D1 no dopamine inactive | Isoprot counter active
CC(=O)Nc1cc2c(cc1C(=O)C(C)C)OCCO2	D1 allo mod 5.3 | D1 mod confirm 14100 | Isoprot counter active
Cc1ccc(S(=O)(=O)N2CC3CCC2C3)cc1 (stereo not drawn)	D1 allo mod 4.4 | D1 mod confirm 6724 | Isoprot counter inactive
CCOc1ccc(NC(=O)Cn2nnc(C(=O)NCc3ccccc3OC)c2N)cc1	D1 allo mod 4.3 | D1 mod confirm inactive | D1 no dopamine inactive | Isoprot counter inactive
CCOc1ccccc1NC(=S)NCc1ccco1	none (no result: D1 allo mod)
COc1ccc(Nc2nc(N)nc(CSc3n[nH]c(-c4ccccc4)n3)n2)cc1	D1 allo mod 5, PostGolgi ctrl 30 | D1 mod confirm 6616 | D1 no dopamine inactive | Isoprot counter active
COc1ccc([C@@H]2C=C(C(=O)O)O[C@H](OCCCCO)C2)cc1	none (no result: PLAP activator, PostGolgi yeast, D1 allo mod, PostGolgi ctrl)
CCOc1ccc(NC(=O)c2nnn(CC(=O)Nc3ccccc3OCC)c2N)cc1	none
Cc1ccccc1-c1cc(C(=O)Nc2sc(C(=O)OC(C)C)c(C)c2C#N)c2ccccc2n1	none (no result: D1 allo mod)
Cc1ccc(-c2nn3nnnc3c3ccccc23)cc1C	none (no result: D1 allo mod)
N#Cc1c(N2CCOCC2)nc(-c2ccco2)c2c1CCCC2	none (no result: D1 allo mod)
Cc1nc(C(N)=O)nc2ccccc12	none (no result: Cav32 inh, PLAP activator, PostGolgi yeast, D1 allo mod, PostGolgi ctrl)
C=CCOc1ccc(/C(CC)=N/O)c(OC)c1	D1 allo mod 3.41 | D1 mod confirm 8264 | D1 no dopamine inactive | Isoprot counter inactive
COCC(C)n1c(C)cc(C(=O)COC(=O)c2c(NC(C)=O)sc(C)c2C)c1C (stereo not drawn)	none (no result: PostGolgi yeast, PostGolgi ctrl)
O=c1cc(/C=C/c2ccccc2)oc2ccccc12	none (no result: D1 allo mod)
CC(C)C(c1nnnn1Cc1ccccc1)N(Cc1ccco1)Cc1cccs1 (stereo not drawn)	none
